Source: PubChem BioAssay AID777 (Sanford-Burnham Center for Chemical Genomics, 2007)
The campaign covered roughly 96,000 compounds. About 19,000 (20%) were called active. Not all results are given here. Unmarked numbers belong to inactive results.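 How the source made its calls: active means blocking of liver enzyme CYP2C9 beyond about 50% at 5 µM (limit read from the data); inactive means the rest.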

Each compound was assayed against Cytochrome P450 2C9 (Homo sapiens) (UniProt P11712) (assay: blockers of cytochrome P450 2C9 activity – biochemical, luminescence, ADME assay, primary screen (AID 777)). Conditions: CYP2C9 Supersomes, luciferin-H conversion, at 5 µM, active compounds read high.
Chain of Cytochrome P450 2C9 (Homo sapiens) (P11712 whole entry, looked up): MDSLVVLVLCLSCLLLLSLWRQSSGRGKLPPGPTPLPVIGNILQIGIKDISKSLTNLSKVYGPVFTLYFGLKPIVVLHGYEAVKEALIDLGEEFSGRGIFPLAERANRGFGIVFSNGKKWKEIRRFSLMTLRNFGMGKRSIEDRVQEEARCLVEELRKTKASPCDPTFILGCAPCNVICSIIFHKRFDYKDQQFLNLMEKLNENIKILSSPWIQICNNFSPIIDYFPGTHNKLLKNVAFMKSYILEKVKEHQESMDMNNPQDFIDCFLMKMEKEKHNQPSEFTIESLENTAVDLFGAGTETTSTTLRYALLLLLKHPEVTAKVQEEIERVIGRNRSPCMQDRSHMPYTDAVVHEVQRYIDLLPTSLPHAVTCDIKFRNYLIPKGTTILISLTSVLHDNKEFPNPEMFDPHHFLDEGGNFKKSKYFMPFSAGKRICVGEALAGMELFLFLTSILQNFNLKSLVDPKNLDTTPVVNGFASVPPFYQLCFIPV

Compound	inhibition
COc1c(C)cccc1C(=O)Nc1cc(Cl)ccc1N1CCOCC1	26.5%
CC(=O)OC(C(=O)NCCc1ccccc1)c1cccnc1 (configuration not stated)	-7.6%
CCC1C(C#N)=C(SC)NC2=C1C(=O)CC(C)(C)C2 (configuration not stated)	19%
Cc1cc2c(c(=O)n1C)C(C(C)C)C(C#N)=C(N)O2 (configuration not stated)	9.3%
O=C(O)CCN1C(=O)CC2(CCCCC2)C1=O	11.2%
O=C(c1ccccn1)c1ncc(C(F)(F)F)cc1Cl	11.2%
Cc1ccccc1CSCCNC(=O)c1ccc(N(C)S(=O)(=O)c2ccccc2)cc1	94.3% (active)
CCc1nnc(NC(=O)CSc2nnc(COc3ccc(C#N)cc3)n2-c2ccccc2)s1	30.3%
Cc1ccc(Cn2c(NC(=O)c3ccco3)nc3ccccc32)cc1	-10.6%
CCOC(=O)c1c(NC(=O)CCC(=O)NCc2ccco2)sc2c1CCCC2	41.9%
CCN(CC)CCn1c2ccc(Cl)cc2c2nc(C)sc21	46.4%
Cc1[nH]n(-c2ccc([N+](=O)[O-])cc2)c(=O)c1C=NCCN1CCN(C(=O)c2ccccc2F)CC1	16.8%
O=C(O)c1cc2ccccc2c(=O)s1	-1.7%
Cc1ccc(S(=O)(=O)N2CCOCC2)cc1C(=O)NCc1ccc(F)cc1	31.6%
CCOC(=O)CN(C(=O)CN1CCOCC1)c1ccc(Br)cc1	5.6%
O=C(COc1ccc(/C=N/NS(=O)(=O)c2ccccc2)cc1)NCCc1ccccc1	5.3%
CCc1ccc(CNC(=O)CCc2nc(-c3cccs3)no2)cc1	70.4% (active)
COc1ccc(CNC(=O)c2c(C)cc(=O)oc2C)cc1OC	32.7%
N#CCCn1cnc2ccccc21	-0.8%
C=CCn1c(N)cc(=O)nc1SCC(=O)Nc1cccc2ccccc12	-3.7%
Cc1cc(Cl)c(S(=O)(=O)Nc2ccc3c(c2)OCCO3)cc1OCC(N)=O	19.9%
O=C(Nc1ccc2c(c1)OCCO2)c1ccc(Cl)c(S(=O)(=O)N2CCCCC2)c1	97.2% (active)
O=C(N/N=C/C=C/c1ccccc1)C1CC1(c1ccccc1)c1ccccc1 (configuration not stated)	99.5% (active)
CCn1c(=O)c(=O)n(CC)c2cc(S(=O)(=O)N3CCc4ccccc43)ccc21	96.5% (active)
Cc1ccc(C)c(NC(=O)c2ccc(OC(=O)c3ccco3)cc2)c1	-24%
COc1ccc(-n2c(Cc3cccn3C)nnc2SCC(=O)Nc2cc(C)cc(C)c2)cc1	28.5%
N=c1c2c(-c3ccccc3)c(-c3ccccc3)oc2ncn1Cc1ccco1	45.2%
